According to PubChem BioAssay:
Calls of active or inactive are those of the source.

What was measured:
[1] = small molecules captured by biotinylated probe aFSTL3 – biochemical, small-molecule microarray, fluorescence 635/667, stem cell growth factor project, primary screen (AID 1064); settings: higher = more signal;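 note: measures binding of the biotinylated anti-FSTL3 antibody to printed compounds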
[2] = binders from COS7 lysate, DM2A8 probe, primary screen, torsin A project, cell lysate, small-molecule microarray, fluorescence 635/667 (AID 1065); settings: higher = more signal, COS7 lysate expressing mutant human TOR1A
[3] = small molecules captured by biotinylated probe aFGF2 – biochemical, small-molecule microarray, fluorescence 635/667, stem cell growth factor project, primary screen (AID 1067); settings: higher = more signal;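 note: measures binding of biotinylated aFGF2 protein to printed compounds on slides; z-score merges feature fluorescence and signal-to-noise across triplicate slides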
[4] = small molecules captured by biotinylated probe aFGF10 – biochemical, small-molecule microarray, fluorescence 635/667, stem cell growth factor project, primary screen (AID 1071); settings: higher = more signal;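 note: score merges 667 nm spot intensity and signal to noise from triplicate slides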
[5] = biological target: Neurogenic locus notch homolog protein 2 (Homo sapiens) (UniProt Q04721); test: small molecules binding Notch2 protein – biochemical, small-molecule microarray, 635 nm fluorescence, stem cell growth factors, primary screen (AID 1073); settings: higher = more signal
[6] = biological target: Pro-neuregulin-1, membrane-bound isoform (Homo sapiens) (UniProt Q02297); test: small molecules binding neuregulin-1 protein – biochemical, small-molecule microarray, fluorescence 635/667, psychiatric disease protein project, primary screen (AID 1075); settings: NRG1 binding, 635 nm fluorescence, higher = more signal;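 note: score combines 667 nm spot fluorescence with signal to noise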
Sequence of Pro-neuregulin-1, membrane-bound isoform (Homo sapiens) (Q02297 whole entry, looked up, the tested form may be a part, canonical isoform): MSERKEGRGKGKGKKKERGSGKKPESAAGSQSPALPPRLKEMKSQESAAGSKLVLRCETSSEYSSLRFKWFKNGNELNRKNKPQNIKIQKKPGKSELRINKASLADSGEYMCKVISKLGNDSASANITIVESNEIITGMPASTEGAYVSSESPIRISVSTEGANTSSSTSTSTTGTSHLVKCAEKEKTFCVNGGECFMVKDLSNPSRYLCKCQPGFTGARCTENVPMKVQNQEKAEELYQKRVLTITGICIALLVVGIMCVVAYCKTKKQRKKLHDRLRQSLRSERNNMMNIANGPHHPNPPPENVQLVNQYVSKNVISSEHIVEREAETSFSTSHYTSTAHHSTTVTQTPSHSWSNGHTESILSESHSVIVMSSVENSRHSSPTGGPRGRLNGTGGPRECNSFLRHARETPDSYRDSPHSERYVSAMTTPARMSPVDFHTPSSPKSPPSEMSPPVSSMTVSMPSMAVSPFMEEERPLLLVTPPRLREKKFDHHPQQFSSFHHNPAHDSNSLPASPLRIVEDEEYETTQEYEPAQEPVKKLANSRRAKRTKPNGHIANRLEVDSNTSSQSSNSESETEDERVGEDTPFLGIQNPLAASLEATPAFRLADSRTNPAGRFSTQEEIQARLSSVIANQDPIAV

[7] = tested on: Neuregulin-1 EGF-like domain; test: small molecules binding NRG1 EGF domain – biochemical, small-molecule microarray, 635 nm fluorescence, primary screen (AID 1081); settings: higher = more signal;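 note: binding of the protein to compounds printed on small-molecule microarray slides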
[8] = FRG1 expression reporter modulators in myotubes – cell-based, C2C12 myotubes, firefly/Renilla luciferase, luminescence, FRG1 inhibition for FSHD, primary screen (AID 1084); settings: FRG1 promoter luciferase, higher = more signal, called active from +8 up or from −8 down
[9] = small molecules captured by biotinylated probe aFST – biochemical, small-molecule microarray, fluorescence 635/667, stem cell growth factor project, primary screen (AID 1086); settings: higher = more signal;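 note: score merges 667 nm fluorescence with signal-to-noise of each printed compound spot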
[10] = binders of probe aHhip on microarray, primary screen, stem cell growth factor project, biochemical, small-molecule microarray, fluorescence 635/667 (AID 1087); settings: higher = more signal;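 note: score merges spot fluorescence at 667nm with spot signal to noise ratio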
[11] = tested on: PRMT1 (protein arginine N-methyltransferase 1); test: small molecules binding arginine methyltransferase PRMT1 – biochemical, small-molecule microarray, 635 nm fluorescence, primary screen (AID 1088); settings: higher = more signal;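 note: binding of Prmt1 protein to compounds spotted on small-molecule microarray slides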
[12] = growth effects on S. cerevisiae YJM789 – YJM789 clinical isolate, OD600, 24 h, basal, primary screen (AID 1089); settings: higher = more signal, called active from +8 up or from −8 down;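 note: growth of clinical yeast isolate S. cerevisiae YJM 789 seeded 1000 cells per well; test concentration not given here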
[13] = S. pombe growth modifiers, basal conditions – strain 972, OD600, 24 h, no modulator, primary screen (AID 1090);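 note: basal condition with compound alone and no growth modifier present; test concentration not given here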; settings: S. pombe 972 growth, higher = more signal, called active from +8 up or from −8 down
[14] = budding yeast growth modifiers under rapamycin – strain BY4716, OD600, 96 h, primary screen (AID 1091); note: test concentration not given here; settings: S. cerevisiae BY4716 + rapamycin, higher = more signal, called active from +8 up or from −8 down
[15] = biological target: Torsin-1A-interacting protein 2 (Homo sapiens) (UniProt Q8NFQ8); test: small molecules binding lysate-expressed LULL1 – cell lysate, human LULL1 lysate, 635/667 nm fluorescence, primary screen (AID 1092); settings: small-molecule microarray, hLULL1 lysate binding, 635 nm fluorescence; higher = more signal;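 note: probe is lysate of COS7 cells overexpressing human LULL1; score merges per-feature 667 nm fluorescence with signal-to-noise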
Sequence of Torsin-1A-interacting protein 2 (Homo sapiens) (Q8NFQ8 whole entry, looked up): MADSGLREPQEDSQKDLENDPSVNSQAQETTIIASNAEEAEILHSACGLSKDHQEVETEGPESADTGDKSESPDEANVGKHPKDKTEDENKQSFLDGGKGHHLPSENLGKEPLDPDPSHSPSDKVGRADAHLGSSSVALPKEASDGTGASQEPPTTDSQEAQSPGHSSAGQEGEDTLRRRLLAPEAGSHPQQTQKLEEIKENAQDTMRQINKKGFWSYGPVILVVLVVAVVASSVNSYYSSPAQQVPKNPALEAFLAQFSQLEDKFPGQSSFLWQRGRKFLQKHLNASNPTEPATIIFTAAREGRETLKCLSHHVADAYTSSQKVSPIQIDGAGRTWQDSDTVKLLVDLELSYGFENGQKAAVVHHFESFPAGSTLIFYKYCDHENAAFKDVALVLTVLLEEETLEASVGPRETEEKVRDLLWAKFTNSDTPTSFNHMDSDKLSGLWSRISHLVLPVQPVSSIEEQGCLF

[16] = optical density change of DRC41 E. coli – strain DRC41, OD650, 24 h, E. coli filamentation project, primary screen (AID 1093);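 note: MC1000 strain lacking acrAB efflux and sulA so SOS filamentation is blocked; test concentration not given here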; settings: E. coli DRC41 growth, higher = more signal, called active from +8 up or from −8 down
[17] = probe aLefty2 binding to arrayed compounds – biochemical, biotinylated probe, 635/667 nm fluorescence, primary screen (AID 1094); settings: small-molecule microarray, higher = more signal;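 note: score merges spot fluorescence near 667 nm with spot signal-to-noise ratio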
[18] = tested on: Noggin (protein binding on small-molecule microarray); test: small molecules binding Noggin protein – biochemical, 635/667 nm fluorescence, primary screen (AID 1095); settings: 635 nm fluorescence, higher = more signal;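 note: score merges 667 nm feature fluorescence with signal to noise over triplicate slides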
[19] = biological target: Neurogenic locus notch homolog protein 3 (Homo sapiens) (UniProt Q9UM47); test: small molecules binding NOTCH3 protein – biochemical, 635/667 nm fluorescence, primary screen (AID 1096); settings: small-molecule microarray, 635 nm fluorescence, higher = more signal
Sequence of Neurogenic locus notch homolog protein 3 (Homo sapiens) (Q9UM47 whole entry, looked up): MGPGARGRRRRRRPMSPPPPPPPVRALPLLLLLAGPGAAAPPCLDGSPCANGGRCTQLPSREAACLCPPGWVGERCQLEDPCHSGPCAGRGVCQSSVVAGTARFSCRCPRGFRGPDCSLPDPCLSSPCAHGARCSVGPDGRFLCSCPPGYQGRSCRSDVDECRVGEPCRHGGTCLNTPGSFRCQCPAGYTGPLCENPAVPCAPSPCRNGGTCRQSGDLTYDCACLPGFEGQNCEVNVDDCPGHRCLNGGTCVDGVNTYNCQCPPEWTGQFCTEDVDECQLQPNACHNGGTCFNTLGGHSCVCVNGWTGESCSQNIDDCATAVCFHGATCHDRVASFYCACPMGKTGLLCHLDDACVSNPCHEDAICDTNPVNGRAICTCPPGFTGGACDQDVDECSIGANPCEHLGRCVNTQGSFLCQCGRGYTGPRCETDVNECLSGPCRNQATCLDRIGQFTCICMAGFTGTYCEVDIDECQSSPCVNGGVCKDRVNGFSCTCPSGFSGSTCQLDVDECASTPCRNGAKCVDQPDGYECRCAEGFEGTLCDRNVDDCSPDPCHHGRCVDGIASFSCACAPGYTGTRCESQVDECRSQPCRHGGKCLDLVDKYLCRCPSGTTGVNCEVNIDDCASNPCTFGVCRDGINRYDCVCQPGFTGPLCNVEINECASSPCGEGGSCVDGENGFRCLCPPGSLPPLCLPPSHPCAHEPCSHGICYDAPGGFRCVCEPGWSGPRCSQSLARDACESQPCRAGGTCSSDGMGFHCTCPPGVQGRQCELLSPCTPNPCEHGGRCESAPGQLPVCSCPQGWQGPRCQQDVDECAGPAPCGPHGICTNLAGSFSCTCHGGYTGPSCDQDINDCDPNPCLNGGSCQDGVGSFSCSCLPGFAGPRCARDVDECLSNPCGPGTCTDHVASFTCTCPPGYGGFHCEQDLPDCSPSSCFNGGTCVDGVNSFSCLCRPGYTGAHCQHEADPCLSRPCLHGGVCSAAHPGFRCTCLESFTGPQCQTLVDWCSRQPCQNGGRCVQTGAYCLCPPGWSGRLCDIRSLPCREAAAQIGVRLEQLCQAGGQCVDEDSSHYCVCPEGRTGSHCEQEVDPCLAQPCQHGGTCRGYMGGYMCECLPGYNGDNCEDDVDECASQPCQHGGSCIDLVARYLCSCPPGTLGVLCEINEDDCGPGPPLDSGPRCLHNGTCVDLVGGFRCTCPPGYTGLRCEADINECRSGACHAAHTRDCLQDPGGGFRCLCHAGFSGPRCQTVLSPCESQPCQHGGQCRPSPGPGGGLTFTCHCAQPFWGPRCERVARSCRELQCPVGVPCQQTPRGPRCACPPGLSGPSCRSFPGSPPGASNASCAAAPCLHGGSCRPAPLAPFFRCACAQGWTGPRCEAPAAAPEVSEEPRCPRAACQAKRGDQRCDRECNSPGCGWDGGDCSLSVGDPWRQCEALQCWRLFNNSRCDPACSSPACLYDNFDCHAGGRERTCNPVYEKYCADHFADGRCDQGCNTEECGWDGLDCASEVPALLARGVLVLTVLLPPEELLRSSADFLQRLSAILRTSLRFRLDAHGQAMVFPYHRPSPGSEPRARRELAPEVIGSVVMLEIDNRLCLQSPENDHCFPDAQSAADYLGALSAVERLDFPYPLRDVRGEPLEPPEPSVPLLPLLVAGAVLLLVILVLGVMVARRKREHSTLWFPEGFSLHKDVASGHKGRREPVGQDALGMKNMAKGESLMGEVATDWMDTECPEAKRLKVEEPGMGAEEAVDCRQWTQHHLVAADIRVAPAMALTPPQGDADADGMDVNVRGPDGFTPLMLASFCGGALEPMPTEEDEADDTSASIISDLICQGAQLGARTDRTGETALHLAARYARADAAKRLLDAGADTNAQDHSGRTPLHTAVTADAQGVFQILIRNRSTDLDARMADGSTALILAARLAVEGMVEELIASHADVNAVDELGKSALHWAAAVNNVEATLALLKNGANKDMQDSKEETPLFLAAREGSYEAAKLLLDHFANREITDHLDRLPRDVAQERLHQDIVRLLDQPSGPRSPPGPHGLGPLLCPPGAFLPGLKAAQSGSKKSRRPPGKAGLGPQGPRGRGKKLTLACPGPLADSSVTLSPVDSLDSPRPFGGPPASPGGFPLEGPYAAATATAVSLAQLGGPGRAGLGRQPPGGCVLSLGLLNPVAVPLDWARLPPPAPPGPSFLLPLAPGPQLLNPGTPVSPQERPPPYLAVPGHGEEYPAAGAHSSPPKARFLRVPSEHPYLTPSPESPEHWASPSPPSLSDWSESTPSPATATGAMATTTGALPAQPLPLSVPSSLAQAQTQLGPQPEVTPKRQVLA

[20] = probe aEGFR binding to arrayed compounds – biochemical, biotinylated probe, 635/667 nm fluorescence, primary screen (AID 1097); settings: small-molecule microarray, higher = more signal;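 note: probe is a biotinylated anti-EGFR antibody binding compounds printed on slides; score combines fluorescence near 667 nm and signal to noise of each spot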

SMILES	composite z-score [1]	composite z-score [2]	composite z-score [3]	composite z-score [4]	composite z-score [5]	composite z-score [6]	composite z-score [7]	z-score [8]	composite z-score [9]	composite z-score [10]	composite z-score [11]	z-score [12]	z-score [13]	z-score [14]	composite z-score [15]	z-score [16]	composite z-score [17]	composite z-score [18]	composite z-score [19]	composite z-score [20]
NC(=O)NCC#Cc1ccc2c(c1)[C@]1(C(=O)N2)[C@H](C(N)=O)[C@H]2C(=O)O[C@H](c3ccccc3)[C@H](c3ccccc3)N2[C@@H]1c1ccccc1OCCO	0.163	0.494	0.0143	0.0467	0.335	0.221	-0.0706	-0.317 (inactive)	0.597	-0.0645	1.22	0.592 (inactive)	0.742 (inactive)	0.804 (inactive)	1.04	-0.829 (inactive)	0.129	0.546	1.11	-0.151
CC(C)=C1C(=O)C(c2ccccc2)=C2CN3C(=O)N(CCc4ccccc4)C(=O)[C@]3(Cc3ccccc3)[C@H]21	0.5	-0.463	-0.0612	0.103	-0.272	0.0953	-0.318	0.438 (inactive)	0.0891	-0.112	-0.632	0.637 (inactive)	0.927 (inactive)	0.867 (inactive)	1.15	-0.901 (inactive)	0.213	-0.974	-0.546	-0.138
CCC(=O)[C@]12O[C@@]3([C@@H]4C(=O)OCC[C@@H]41)N(Cc1ccccc1)C(C)=C(C(=O)OC)[C@@H](c1ccccc1)N3C2=O	0.232	-0.289	-0.163	-0.133	-0.333	-0.0829	-0.814	-0.0144 (inactive)	-0.348	-0.134	0.131	-0.641 (inactive)	-1.16 (inactive)	-1.17 (inactive)	-0.417	0.151 (inactive)	-0.143	-1.66	-0.406	-0.246
C=CC[C@]1(C(=O)N2CCCCC2)N=C(c2ccc(OCCCO)cc2)O[C@H]1c1ccccc1N=[N+]=[N-]	1.16	1.11	0.256	0.984	1.5	1.67	1.24	-2.1 (inactive)	1.87	-0.0237	1.58	-0.534 (inactive)	-1.18 (inactive)	0.946 (inactive)	3.44	0.208 (inactive)	0.619	1.17	1.08	0.561
CC(C)CNC(=O)[C@@]1(C)c2ccccc2C(=O)N(Cc2ccc(OC(F)(F)F)cc2)[C@H]1c1ccc(CO)cc1	1.39	-0.37	-0.0149	-0.925	-1.71	-0.81	0.257	-3.49 (inactive)	-0.291	-0.353	-0.379	-0.545 (inactive)	-0.808 (inactive)	-0.53 (inactive)	0.932	1.52 (inactive)	0.117	-1.13	-1.27	-0.112
C#CCNC(/C=C/c1ccccc1)CO (stereo not given)	-0.383	0.329	-0.0973	0.41	0.495	-0.21	-0.0021	-0.156 (inactive)	0.155	-0.0237	0.142	1.11 (inactive)	0.64 (inactive)	1.24 (inactive)	0.0064	-0.852 (inactive)	-0.0668	0.381	0.447	-0.135
CCCC=C(CCC)[C@@H](NC(=O)c1ccccc1)c1ccccc1	0.969	-0.239	-0.0392	-0.41	-0.028	-0.806	-0.943	-0.788 (inactive)	0.636	0.304	-0.732	0.0874 (inactive)	-0.272 (inactive)	0.912 (inactive)	0.446	-0.494 (inactive)	-0.0446	-0.96	-0.177	-0.0828
COc1cc2c(cc1OC)CN(C(=O)[C@@H]1[C@H]3C(=O)O[C@H](c4ccccc4)[C@H](c4ccccc4)N3[C@H](c3ccccc3OCCO)[C@@]13C(=O)Nc1ccccc13)CC2	-1.08	1.04	-0.148	0.575	0.803	1.39	1.18	-0.268 (inactive)	-0.44	-0.702	1.55	2.39 (inactive)	1.19 (inactive)	5.58 (inactive)	1.76	1.92 (inactive)	-0.301	0.208	1.05	-0.198
COc1cc(CO)cc(I)c1O[C@H]1C=C(C(=O)NCCO)C[C@@H](NCCc2c[nH]c3ccccc23)[C@@H]1O	0.318	0.52	0.0019	1.01	0.832	-0.0224	1.01	-0.389 (inactive)	0.714	-0.184	1.39	0.004 (inactive)	-12.4 (active)	-2.09 (inactive)	0.499	2.12 (inactive)	0.341	0.947	0.705	0.192
CO[C@@H]1COC(=O)[C@H](C)NC(=O)CC=C[C@@H](C)[C@H](OC)COC(=O)[C@H](C)NC(=O)CC=C[C@H]1C	-0.348	0.395	-0.112	0.269	0.208	-0.0025	0.0912	0.0543 (inactive)	0.0054	-0.146	0.0529	0.611 (inactive)	-0.76 (inactive)	0.0943 (inactive)	-0.391	0.485 (inactive)	-0.137	0.705	0.546	-0.121
